The source made the active and inactive calls. The calls were made as follows: active = hit-call score of the fitted dose curve at least 0.9, where 1 is the maximum; inactive = score below 0.9.
Legend:
[1] = read-out: Human Leukocyte Antigen - DR isotype (HLADR), HLA-DRA (gene 3122); assay: BSK_CASM3C_HLADR: BioMAP Diversity Plus: CASM3C Assay for Human Leukocyte Antigen - DR isotype (HLADR) Biomarker Activity (AID 2283043); conditions: primary human coronary artery smooth muscle cells; actives raise or lower the signal;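 also: cell-surface HLA-DR protein level quantified by ELISA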
[2] = read-out: Macrophage colony-stimulating factor (MCSF), CSF1 (gene 1435); assay: BSK_CASM3C_MCSF: BioMAP Diversity Plus: CASM3C Assay for Macrophage colony-stimulating factor (MCSF) Biomarker Activity (AID 2283044); conditions: primary human coronary artery smooth muscle cells; actives raise or lower the signal;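 also: M-CSF protein amount quantified by ELISA after 24 h exposure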
[3] = read-out: Low-density lipoprotein receptor (LDLR), LDLR (gene 3949); assay: BSK_CASM3C_LDLR: BioMAP Diversity Plus: CASM3C Assay for Low-density lipoprotein receptor (LDLR) Biomarker Activity (AID 2283045); conditions: primary human coronary artery smooth muscle cells; actives raise or lower the signal;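 also: LDLR protein level on the cell surface quantified by ELISA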
[4] = read-out: Monocyte Chemoattractant Protein-1 (MCP1), CCL2 (gene 6347); assay: BSK_CASM3C_MCP1: BioMAP Diversity Plus: CASM3C Assay for Monocyte Chemoattractant Protein-1 (MCP1) Biomarker Activity (AID 2283046); conditions: primary human coronary artery smooth muscle cells; actives raise or lower the signal;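 also: MCP-1 level quantified by ELISA 24 h after dosing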
[5] = BSK_CASM3C_Proliferation: Cell Proliferation Assessment in the BioMAP Diversity Plus: CASM3C Assay (AID 2283047); conditions: primary human coronary artery smooth muscle cells;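 also: sulforhodamine B total protein stain as relative cell number at 560 nm; sub-confluent cells exposed 48 h before staining; fitted both ways against DMSO so gain or loss of cell number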
[6] = read-out: Monokine induced gamma interferon (MIG), CXCL9 (gene 4283); assay: BSK_CASM3C_MIG: BioMAP Diversity Plus: CASM3C Assay for Monokine induced gamma interferon (MIG) Biomarker Activity (AID 2283048); conditions: primary human coronary artery smooth muscle cells; actives raise or lower the signal;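 also: MIG protein level measured by ELISA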
[7] = read-out: serum amyloid A (SAA), SAA1 (gene 6288); assay: BSK_CASM3C_SAA: BioMAP Diversity Plus: CASM3C Assay for serum amyloid A (SAA) Biomarker Activity (AID 2283049); conditions: primary human coronary artery smooth muscle cells; actives raise or lower the signal;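 also: SAA protein level quantified by ELISA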
[8] = BSK_CASM3C_SRB: Viability Assessment in the BioMAP Diversity Plus: CASM3C Assay (AID 2283050); conditions: primary human coronary artery smooth muscle cells;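 also: total protein by SRB staining as cytotoxicity measure in parallel cultures; cells exposed to compound for 24 h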
[9] = read-out: Thrombomodulin, THBD (gene 7056); assay: BSK_CASM3C_Thrombomodulin: BioMAP Diversity Plus: CASM3C Assay for Thrombomodulin Biomarker Activity (AID 2283051); conditions: primary human coronary artery smooth muscle cells; actives raise or lower the signal;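 also: thrombomodulin protein level measured by ELISA 24 h after dosing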
[10] = read-out: Tissue Factor, F3 (gene 2152); assay: BSK_CASM3C_TissueFactor: BioMAP Diversity Plus: CASM3C Assay for Tissue Factor Biomarker Activity (AID 2283052); conditions: primary human coronary artery smooth muscle cells; actives raise or lower the signal;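 also: cell surface tissue factor protein level read by ELISA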

## O=C(NC(=O)c1c(F)cccc1F)Nc1cc(Cl)c(OC(F)(F)C(F)F)c(Cl)c1
[1]
  outcome: inactive
[2]
  outcome: inactive
[3]
  outcome: inactive
[4]
  outcome: inactive
[5]
  outcome: inactive
[6]
  outcome: inactive
[7]
  outcome: inactive
[8]
  outcome: inactive
[9]
  outcome: inactive
[10]
  outcome: inactive

## Clc1ccc(C(Cl)(Cl)Cl)cc1
[1]
  outcome: inactive
[2]
  outcome: inactive
[3]
  outcome: inactive
[4]
  outcome: inactive
[5]
  outcome: inactive
[6]
  outcome: inactive
[7]
  outcome: inactive
[8]
  outcome: inactive
[9]
  outcome: inactive
[10]
  outcome: inactive

## CO/C=C(/C(=O)OC)c1ccccc1COc1cccc(C(F)(F)F)n1
[1]
  outcome: inactive
[2]
  outcome: inactive
[3]
  outcome: inactive
[4]
  outcome: inactive
[5]
  AC50: 5.66 µM (active)
[6]
  outcome: inactive
[7]
  outcome: inactive
[8]
  outcome: inactive
[9]
  outcome: inactive
[10]
  outcome: inactive

## CCC(=O)O[C@H]1CC[C@H]2[C@@H]3CCC4=CC(=O)CC[C@]4(C)[C@H]3CC[C@]12C
[1]
  outcome: inactive
[2]
  outcome: inactive
[3]
  outcome: inactive
[4]
  outcome: inactive
[5]
  AC50: 20 µM (active)
[6]
  outcome: inactive
[7]
  outcome: inactive
[8]
  outcome: inactive
[9]
  outcome: inactive
[10]
  outcome: inactive

## CC(C)(c1ccccc1)c1ccc(O)cc1
[1]
  AC50: 32.3 µM (active)
[2]
  outcome: inactive
[3]
  outcome: inactive
[4]
  outcome: inactive
[5]
  AC50: 30.5 µM (active)
[6]
  outcome: inactive
[7]
  outcome: inactive
[8]
  AC50: 29.5 µM (active)
[9]
  AC50: 20 µM (active)
[10]
  outcome: inactive

## ClC1=C(Cl)[C@]2(Cl)[C@@H]3[C@H]4C[C@H]([C@@H]5O[C@H]45)[C@@H]3[C@@]1(Cl)C2(Cl)Cl
[1]
  outcome: inactive
[2]
  outcome: inactive
[3]
  outcome: inactive
[4]
  outcome: inactive
[5]
  outcome: inactive
[6]
  outcome: inactive
[7]
  outcome: inactive
[8]
  outcome: inactive
[9]
  outcome: inactive
[10]
  AC50: 7.07 µM (active)

## CCCN(CCC)N=O
[2]
  outcome: inactive
[3]
  outcome: inactive
[4]
  outcome: inactive
[5]
  outcome: inactive
[6]
  outcome: inactive
[7]
  outcome: inactive
[8]
  outcome: inactive
[9]
  outcome: inactive
[10]
  outcome: inactive

## C=CC(N)=O
[1]
  outcome: inactive
[2]
  outcome: inactive
[3]
  outcome: inactive
[4]
  AC50: 0.887 µM (active)
[5]
  outcome: inactive
[6]
  outcome: inactive
[7]
  outcome: inactive
[8]
  outcome: inactive
[9]
  outcome: inactive
[10]
  outcome: inactive

## ClC1=C(Cl)[C@]2(Cl)[C@@H]3[C@@H](Cl)[C@H]4O[C@H]4[C@@H]3C1(Cl)C2(Cl)Cl
[1]
  outcome: inactive
[2]
  outcome: inactive
[3]
  outcome: inactive
[4]
  outcome: inactive
[5]
  AC50: 12.3 µM (active)
[6]
  outcome: inactive
[7]
  outcome: inactive
[8]
  outcome: inactive
[9]
  outcome: inactive
[10]
  outcome: inactive

## COS(=O)(=O)OC
[1]
  outcome: inactive
[2]
  outcome: inactive
[3]
  outcome: inactive
[4]
  outcome: inactive
[5]
  outcome: inactive
[6]
  outcome: inactive
[7]
  outcome: inactive
[8]
  outcome: inactive
[9]
  outcome: inactive
[10]
  outcome: inactive

## CCC(C)(c1ccc(O)cc1)c1ccc(O)cc1
[1]
  outcome: inactive
[2]
  outcome: inactive
[3]
  outcome: inactive
[4]
  outcome: inactive
[5]
  AC50: 25.5 µM (active)
[6]
  outcome: inactive
[7]
  outcome: inactive
[8]
  outcome: inactive
[9]
  AC50: 26.5 µM (active)
[10]
  outcome: inactive

## Clc1ccc(C(c2ccccc2Cl)C(Cl)(Cl)Cl)cc1 (stereo not drawn)
[1]
  AC50: 17.6 µM (active)
[2]
  AC50: 13.8 µM (active)
[3]
  AC50: 14.3 µM (active)
[4]
  AC50: 23.7 µM (active)
[5]
  AC50: 20.1 µM (active)
[6]
  outcome: inactive
[8]
  AC50: 22.8 µM (active)
[9]
  AC50: 19.6 µM (active)
[10]
  outcome: inactive

## CCCCCCCCOC(=O)c1ccccc1C(=O)OCCCCCCCC
[1]
  outcome: inactive
[2]
  outcome: inactive
[3]
  outcome: inactive
[4]
  outcome: inactive
[5]
  outcome: inactive
[6]
  outcome: inactive
[7]
  outcome: inactive
[8]
  outcome: inactive
[9]
  outcome: inactive
[10]
  outcome: inactive

## ClC(Cl)=C(c1ccc(Cl)cc1)c1ccc(Cl)cc1
[1]
  AC50: 20 µM (active)
[2]
  AC50: 20 µM (active)
[3]
  outcome: inactive
[4]
  outcome: inactive
[5]
  AC50: 29.1 µM (active)
[6]
  outcome: inactive
[7]
  outcome: inactive
[8]
  outcome: inactive
[9]
  AC50: 20 µM (active)
[10]
  outcome: inactive

## Cc1cccc(C)c1N
[1]
  outcome: inactive
[2]
  outcome: inactive
[3]
  outcome: inactive
[4]
  outcome: inactive
[5]
  outcome: inactive
[6]
  outcome: inactive
[7]
  outcome: inactive
[8]
  outcome: inactive
[9]
  outcome: inactive
[10]
  outcome: inactive

## C[C@]12CCC(=O)C=C1CC[C@@H]1[C@@H]2CC[C@@]2(C)[C@H]1CC[C@]2(C)O
[1]
  outcome: inactive
[2]
  outcome: inactive
[3]
  outcome: inactive
[4]
  outcome: inactive
[5]
  outcome: inactive
[6]
  outcome: inactive
[7]
  outcome: inactive
[8]
  outcome: inactive
[9]
  outcome: inactive
[10]
  outcome: inactive

## CCSC(=O)N(CC)C1CCCCC1
[1]
  outcome: inactive
[2]
  outcome: inactive
[3]
  outcome: inactive
[4]
  outcome: inactive
[5]
  outcome: inactive
[6]
  outcome: inactive
[7]
  outcome: inactive
[8]
  outcome: inactive
[9]
  outcome: inactive
[10]
  outcome: inactive

Source: PubChem BioAssay (EPA / NIEHS)
